Experiment [1] concerns the target Sphingosine kinase 1 (Homo sapiens) (UniProt Q9NYA1). As to conditions: at 1 µM.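 Also: mean SPHK1 inhibition value reported from the GSK PKIS kinase panel screen.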
For experiment [2], the target named is T1, Sphingosine kinase 2 (Homo sapiens) (UniProt Q9NRA0).
T1 sequence (whole entry): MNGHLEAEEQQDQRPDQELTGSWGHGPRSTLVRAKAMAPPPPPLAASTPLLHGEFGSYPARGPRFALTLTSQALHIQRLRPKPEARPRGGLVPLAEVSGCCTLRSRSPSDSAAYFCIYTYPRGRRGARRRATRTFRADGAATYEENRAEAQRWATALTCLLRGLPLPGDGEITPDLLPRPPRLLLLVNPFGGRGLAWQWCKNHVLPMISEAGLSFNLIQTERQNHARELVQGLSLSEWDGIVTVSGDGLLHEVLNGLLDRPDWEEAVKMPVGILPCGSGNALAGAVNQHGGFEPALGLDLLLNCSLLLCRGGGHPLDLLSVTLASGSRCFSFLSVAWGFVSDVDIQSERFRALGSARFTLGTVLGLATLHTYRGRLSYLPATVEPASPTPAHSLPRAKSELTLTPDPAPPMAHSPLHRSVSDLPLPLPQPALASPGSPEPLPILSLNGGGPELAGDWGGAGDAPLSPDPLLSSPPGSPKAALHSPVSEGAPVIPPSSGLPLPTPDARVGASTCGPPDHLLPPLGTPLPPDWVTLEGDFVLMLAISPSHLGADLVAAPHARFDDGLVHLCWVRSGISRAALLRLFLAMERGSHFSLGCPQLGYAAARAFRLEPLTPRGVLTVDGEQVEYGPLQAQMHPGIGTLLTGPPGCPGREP
As to conditions: at 0.1 µM.

Experiment [3] concerns the target T1, Sphingosine kinase 2 (Homo sapiens). As to conditions: at 1 µM.
In experiment [4] the target is Casein kinase II subunit alpha (Homo sapiens) (UniProt P68400). As to conditions: at 0.1 µM.
Experiment [5] shares this target. As to conditions: at 1 µM.
Experiment [6] deals with T2, Inhibitor of nuclear factor kappa-B kinase subunit alpha (Homo sapiens) (UniProt O15111).
T2 sequence (whole entry): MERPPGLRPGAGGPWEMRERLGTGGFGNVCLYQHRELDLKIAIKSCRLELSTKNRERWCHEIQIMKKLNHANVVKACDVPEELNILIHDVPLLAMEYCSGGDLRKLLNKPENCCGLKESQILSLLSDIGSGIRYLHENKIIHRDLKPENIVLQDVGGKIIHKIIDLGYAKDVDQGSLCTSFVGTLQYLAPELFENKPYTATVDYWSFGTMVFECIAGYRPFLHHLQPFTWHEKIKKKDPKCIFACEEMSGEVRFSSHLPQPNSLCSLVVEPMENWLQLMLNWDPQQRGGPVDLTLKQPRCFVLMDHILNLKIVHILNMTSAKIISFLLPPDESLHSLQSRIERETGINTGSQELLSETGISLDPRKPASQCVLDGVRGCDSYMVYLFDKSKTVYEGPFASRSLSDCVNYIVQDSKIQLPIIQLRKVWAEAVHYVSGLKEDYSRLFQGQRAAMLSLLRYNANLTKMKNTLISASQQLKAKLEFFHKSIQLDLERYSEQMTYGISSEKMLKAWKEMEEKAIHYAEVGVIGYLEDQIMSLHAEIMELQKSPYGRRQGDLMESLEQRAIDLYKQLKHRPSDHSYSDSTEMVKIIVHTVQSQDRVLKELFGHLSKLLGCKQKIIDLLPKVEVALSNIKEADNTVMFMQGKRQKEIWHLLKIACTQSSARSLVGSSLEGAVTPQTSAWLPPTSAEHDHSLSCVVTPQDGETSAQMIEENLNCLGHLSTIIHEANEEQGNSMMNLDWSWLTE
As to conditions: at 0.1 µM.

Experiment [7] addresses T2, Inhibitor of nuclear factor kappa-B kinase subunit alpha (Homo sapiens). The settings on record: at 1 µM.
Experiment [8] has as its target T3, Inhibitor of nuclear factor kappa-B kinase subunit beta (Homo sapiens) (UniProt O14920).
T3 sequence (whole entry): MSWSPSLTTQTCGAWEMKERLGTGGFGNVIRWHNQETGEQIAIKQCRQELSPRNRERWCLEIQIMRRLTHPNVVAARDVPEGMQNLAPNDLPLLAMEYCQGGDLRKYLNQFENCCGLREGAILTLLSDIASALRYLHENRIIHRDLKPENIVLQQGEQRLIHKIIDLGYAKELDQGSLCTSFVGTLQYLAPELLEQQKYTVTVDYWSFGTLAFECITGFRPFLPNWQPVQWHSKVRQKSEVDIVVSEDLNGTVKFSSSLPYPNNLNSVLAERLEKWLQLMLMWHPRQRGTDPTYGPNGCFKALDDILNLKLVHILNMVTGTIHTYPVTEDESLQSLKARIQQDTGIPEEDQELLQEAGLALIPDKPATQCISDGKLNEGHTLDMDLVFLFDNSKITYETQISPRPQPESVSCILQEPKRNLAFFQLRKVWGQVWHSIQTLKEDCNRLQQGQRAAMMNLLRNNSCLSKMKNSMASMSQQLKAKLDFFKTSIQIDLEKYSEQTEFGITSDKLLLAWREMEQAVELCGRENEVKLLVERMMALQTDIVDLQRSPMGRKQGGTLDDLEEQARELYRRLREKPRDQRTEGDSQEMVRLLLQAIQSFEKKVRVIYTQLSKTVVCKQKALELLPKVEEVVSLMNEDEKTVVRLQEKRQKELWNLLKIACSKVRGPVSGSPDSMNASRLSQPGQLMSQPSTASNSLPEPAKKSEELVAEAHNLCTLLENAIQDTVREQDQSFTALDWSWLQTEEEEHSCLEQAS
As to conditions: at 0.1 µM.

Experiment [9] has as its target T3, Inhibitor of nuclear factor kappa-B kinase subunit beta (Homo sapiens). The settings on record: at 1 µM.
Experiment [10] has as its target T4, Inhibitor of nuclear factor kappa-B kinase subunit epsilon (Homo sapiens) (UniProt Q14164).
T4 sequence (whole entry): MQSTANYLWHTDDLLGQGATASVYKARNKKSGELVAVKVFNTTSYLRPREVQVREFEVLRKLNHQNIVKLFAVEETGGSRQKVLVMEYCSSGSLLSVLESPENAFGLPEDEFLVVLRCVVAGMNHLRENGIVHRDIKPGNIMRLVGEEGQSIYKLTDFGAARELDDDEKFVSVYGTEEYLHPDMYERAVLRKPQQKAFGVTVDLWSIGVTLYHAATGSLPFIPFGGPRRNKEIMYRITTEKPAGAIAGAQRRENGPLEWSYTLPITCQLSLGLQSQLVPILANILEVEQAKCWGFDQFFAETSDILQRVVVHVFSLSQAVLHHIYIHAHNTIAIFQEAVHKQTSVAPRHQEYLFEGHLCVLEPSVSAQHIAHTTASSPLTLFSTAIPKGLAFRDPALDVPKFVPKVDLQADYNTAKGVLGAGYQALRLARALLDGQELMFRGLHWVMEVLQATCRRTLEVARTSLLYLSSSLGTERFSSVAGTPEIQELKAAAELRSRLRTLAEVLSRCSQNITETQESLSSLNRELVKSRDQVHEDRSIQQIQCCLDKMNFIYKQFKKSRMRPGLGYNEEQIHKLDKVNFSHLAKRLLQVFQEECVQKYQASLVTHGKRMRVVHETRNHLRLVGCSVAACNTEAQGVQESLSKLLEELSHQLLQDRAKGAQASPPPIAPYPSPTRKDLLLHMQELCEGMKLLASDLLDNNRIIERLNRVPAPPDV
As to conditions: at 0.1 µM.

Experiment [11] concerns the target T4, Inhibitor of nuclear factor kappa-B kinase subunit epsilon (Homo sapiens). As to conditions: at 1 µM.
For experiment [12], the target named is T5, Serine/threonine-protein kinase Nek1 (Homo sapiens) (UniProt Q96PY6).
T5 sequence (whole entry): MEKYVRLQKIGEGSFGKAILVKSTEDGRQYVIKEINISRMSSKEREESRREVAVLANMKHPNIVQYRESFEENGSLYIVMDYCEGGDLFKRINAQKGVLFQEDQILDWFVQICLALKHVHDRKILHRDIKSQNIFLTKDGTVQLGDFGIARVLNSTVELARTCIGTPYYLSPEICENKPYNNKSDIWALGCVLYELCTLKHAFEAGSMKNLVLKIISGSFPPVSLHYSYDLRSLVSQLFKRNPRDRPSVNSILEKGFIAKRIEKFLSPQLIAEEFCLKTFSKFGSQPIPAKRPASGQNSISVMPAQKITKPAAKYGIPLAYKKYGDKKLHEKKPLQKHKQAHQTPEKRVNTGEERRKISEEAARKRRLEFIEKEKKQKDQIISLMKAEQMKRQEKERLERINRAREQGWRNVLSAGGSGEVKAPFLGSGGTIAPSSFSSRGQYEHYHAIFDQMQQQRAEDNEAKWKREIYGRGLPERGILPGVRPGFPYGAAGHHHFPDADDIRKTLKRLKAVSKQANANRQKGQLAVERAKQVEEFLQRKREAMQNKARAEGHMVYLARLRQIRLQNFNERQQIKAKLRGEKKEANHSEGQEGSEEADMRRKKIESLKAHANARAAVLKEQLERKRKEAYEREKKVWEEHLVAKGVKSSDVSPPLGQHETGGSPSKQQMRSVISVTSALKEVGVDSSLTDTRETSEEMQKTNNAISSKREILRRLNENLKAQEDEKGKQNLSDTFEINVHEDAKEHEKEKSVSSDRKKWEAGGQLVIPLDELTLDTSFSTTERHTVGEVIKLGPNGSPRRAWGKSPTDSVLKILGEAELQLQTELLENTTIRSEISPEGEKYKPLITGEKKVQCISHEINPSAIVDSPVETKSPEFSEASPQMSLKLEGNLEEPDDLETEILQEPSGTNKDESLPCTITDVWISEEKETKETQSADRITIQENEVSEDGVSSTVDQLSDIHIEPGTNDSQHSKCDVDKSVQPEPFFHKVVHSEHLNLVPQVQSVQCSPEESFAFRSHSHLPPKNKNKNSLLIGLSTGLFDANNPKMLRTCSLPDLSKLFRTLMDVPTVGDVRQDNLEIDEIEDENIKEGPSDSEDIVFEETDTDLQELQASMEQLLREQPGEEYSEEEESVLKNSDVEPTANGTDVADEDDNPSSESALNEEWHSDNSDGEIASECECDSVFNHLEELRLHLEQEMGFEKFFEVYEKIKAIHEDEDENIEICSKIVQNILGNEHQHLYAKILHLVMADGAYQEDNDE
The settings on record: at 0.1 µM.

Experiment [13] has as its target T5, Serine/threonine-protein kinase Nek1 (Homo sapiens). The settings on record: at 1 µM.
Experiment [14] has as its target T6, Serine/threonine-protein kinase Nek2 (Homo sapiens) (UniProt P51955).
T6 sequence (whole entry): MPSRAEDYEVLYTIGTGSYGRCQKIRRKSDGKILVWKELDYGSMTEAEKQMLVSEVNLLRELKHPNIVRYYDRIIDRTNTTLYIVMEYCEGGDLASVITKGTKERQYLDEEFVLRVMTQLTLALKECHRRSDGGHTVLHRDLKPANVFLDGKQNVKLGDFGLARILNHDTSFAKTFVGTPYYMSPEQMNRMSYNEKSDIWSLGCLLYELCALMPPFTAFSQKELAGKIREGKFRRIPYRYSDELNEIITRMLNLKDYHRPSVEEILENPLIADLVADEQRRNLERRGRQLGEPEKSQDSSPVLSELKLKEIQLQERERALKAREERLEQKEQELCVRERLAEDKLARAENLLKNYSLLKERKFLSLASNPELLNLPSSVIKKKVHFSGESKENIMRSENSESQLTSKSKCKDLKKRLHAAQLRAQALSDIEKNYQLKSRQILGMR
As to conditions: at 0.1 µM.

For experiment [15], the target named is T6, Serine/threonine-protein kinase Nek2 (Homo sapiens). As to conditions: at 1 µM.
In experiment [16] the target is Serine/threonine-protein kinase Nek6 (Homo sapiens) (UniProt Q9HC98). As to conditions: at 0.1 µM.
Experiment [17] has the same target. The settings on record: at 1 µM.
The target of experiment [18] is Serine/threonine-protein kinase Nek7 (Homo sapiens) (UniProt Q8TDX7). The settings on record: at 0.1 µM.
Experiment [19] has the same target. As to conditions: at 1 µM.
For experiment [20], the target named is T7, Serine/threonine-protein kinase Nek9 (Homo sapiens) (UniProt Q8TD19).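 Also: reported value is the mean percent inhibition of NEK9.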
T7 sequence (whole entry): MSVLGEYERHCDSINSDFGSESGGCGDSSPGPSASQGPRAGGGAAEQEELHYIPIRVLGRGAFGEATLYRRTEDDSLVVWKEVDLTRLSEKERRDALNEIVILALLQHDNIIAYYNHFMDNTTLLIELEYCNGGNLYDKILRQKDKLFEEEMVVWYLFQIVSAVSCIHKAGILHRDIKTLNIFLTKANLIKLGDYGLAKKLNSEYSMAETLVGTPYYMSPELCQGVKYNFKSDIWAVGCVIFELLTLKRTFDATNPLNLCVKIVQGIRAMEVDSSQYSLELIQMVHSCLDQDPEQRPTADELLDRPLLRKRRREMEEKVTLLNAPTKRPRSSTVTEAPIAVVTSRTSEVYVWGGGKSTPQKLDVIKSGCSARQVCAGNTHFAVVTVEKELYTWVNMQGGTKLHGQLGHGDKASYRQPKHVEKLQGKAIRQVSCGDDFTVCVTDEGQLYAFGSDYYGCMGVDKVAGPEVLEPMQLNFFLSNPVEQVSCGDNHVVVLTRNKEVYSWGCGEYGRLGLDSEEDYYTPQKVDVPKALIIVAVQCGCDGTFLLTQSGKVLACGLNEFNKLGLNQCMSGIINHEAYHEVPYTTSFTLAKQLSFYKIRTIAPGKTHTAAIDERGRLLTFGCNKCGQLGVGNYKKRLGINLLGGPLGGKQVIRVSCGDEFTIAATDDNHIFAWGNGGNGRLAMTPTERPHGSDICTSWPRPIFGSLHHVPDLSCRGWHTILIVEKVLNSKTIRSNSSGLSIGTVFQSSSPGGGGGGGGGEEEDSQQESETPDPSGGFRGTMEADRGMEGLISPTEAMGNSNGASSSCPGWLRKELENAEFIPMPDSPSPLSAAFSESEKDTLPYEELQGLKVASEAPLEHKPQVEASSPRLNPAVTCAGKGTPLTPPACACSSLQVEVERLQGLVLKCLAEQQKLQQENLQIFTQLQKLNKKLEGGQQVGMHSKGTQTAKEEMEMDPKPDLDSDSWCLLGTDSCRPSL
The settings on record: at 0.1 µM.

Each structure is given as a SMILES string.

Sequence of Serine/threonine-protein kinase Nek7 (Homo sapiens) (Q8TDX7 whole entry, looked up): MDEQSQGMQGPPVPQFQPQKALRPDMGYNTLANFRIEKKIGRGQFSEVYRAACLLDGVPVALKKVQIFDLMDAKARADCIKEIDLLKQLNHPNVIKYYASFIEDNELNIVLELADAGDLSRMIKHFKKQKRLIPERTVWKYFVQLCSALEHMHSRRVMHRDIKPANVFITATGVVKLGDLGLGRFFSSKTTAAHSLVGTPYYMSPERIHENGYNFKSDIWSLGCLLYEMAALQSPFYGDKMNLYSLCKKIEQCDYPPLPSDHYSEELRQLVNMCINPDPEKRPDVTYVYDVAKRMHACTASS
Sequence of Serine/threonine-protein kinase Nek6 (Homo sapiens) (Q9HC98 whole entry): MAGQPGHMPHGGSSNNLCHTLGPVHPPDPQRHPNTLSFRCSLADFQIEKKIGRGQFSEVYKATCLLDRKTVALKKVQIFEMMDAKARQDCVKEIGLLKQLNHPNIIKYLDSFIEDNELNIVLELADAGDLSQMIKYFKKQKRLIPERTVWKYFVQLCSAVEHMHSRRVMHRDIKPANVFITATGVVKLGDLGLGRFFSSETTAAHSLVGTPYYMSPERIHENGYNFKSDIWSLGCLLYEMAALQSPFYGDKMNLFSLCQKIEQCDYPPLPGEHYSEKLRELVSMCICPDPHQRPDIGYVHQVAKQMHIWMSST
Sequence of Casein kinase II subunit alpha (Homo sapiens) (P68400 whole entry, looked up): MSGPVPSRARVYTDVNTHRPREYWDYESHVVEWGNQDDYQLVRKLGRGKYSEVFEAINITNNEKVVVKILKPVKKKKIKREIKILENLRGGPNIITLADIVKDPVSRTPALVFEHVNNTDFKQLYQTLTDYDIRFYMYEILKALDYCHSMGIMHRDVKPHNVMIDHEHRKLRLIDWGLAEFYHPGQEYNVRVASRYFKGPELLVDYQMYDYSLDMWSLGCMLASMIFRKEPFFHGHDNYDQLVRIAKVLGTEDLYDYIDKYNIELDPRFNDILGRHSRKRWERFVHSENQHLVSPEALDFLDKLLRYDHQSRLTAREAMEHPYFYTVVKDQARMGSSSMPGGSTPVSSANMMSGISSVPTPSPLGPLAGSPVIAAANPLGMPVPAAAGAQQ
Sequence of Sphingosine kinase 1 (Homo sapiens) (Q9NYA1 whole entry): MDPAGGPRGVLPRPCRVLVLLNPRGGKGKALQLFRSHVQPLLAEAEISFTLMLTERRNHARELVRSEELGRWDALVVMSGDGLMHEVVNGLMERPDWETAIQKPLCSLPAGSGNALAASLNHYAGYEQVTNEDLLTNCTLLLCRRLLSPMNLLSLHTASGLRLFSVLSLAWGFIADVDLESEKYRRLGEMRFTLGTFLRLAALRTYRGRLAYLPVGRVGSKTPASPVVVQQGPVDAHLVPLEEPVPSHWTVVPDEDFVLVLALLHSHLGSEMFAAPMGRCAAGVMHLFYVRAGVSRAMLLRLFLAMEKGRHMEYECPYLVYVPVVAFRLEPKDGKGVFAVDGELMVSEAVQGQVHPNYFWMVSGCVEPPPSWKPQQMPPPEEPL

The term inhibition denotes the drop in the measured response relative to a control, in per cent. Read a low inhibition as a response near the control. For `CN(c1ccc(NC(=O)NCCN2CCOCC2)cc1)c1ccnc(Nc2ccc(CS(C)(=O)=O)cc2)n1`, the inhibition is 7.75% in experiment [1]; 0.36% in experiment [2]; 0.38% in experiment [3]; 5.71% in [4]; 11.9% in experiment [5]; 10.9% in [6]. Moreover, the inhibition in [7] came out at 8%; in experiment [8], 3.48%; in experiment [9], 3.83%; in [10], 3.55%; in experiment [11], 95.2%; in experiment [12], 2.09%. Besides, the inhibition amounted to 4.64% in experiment [13]; 2.52% in [14]; 1.94% in experiment [15]; 3.82% in [16]; 3.91% in experiment [17]; 3.06% in experiment [18]. Further, the inhibition in experiment [19] amounted to 3.17%; in experiment [20] it was 5.2%.

(Values after ChEMBL document CHEMBL1961873, “Compounds: GSK PKIS; Assays: Nanosyn kinase panel” (2012).)
